hcDAF-12 act – H. contortus DAF-12 nuclear receptor activators, primary screen, cell-based, luminescence, HEK293, lit1-tk-luc reporter; HEK293 hcDAF-12 lit1-tk-luc reporter; 0% DMSO, 100% Δ7-dafachronic acid; activation, % at 6.8 µM; 370,000 compounds, 1.4% hits; AID 652067, 2013;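 active = activation above the mean of all tested compounds plus 3 SD, cut at about 5.5% in these data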
ssDAF-12 act – S. stercoralis DAF-12 nuclear receptor activators, primary screen, cell-based, luminescence, HEK293, GRIP1 co-expression, lit1-tk-luc | HEK293 ssDAF-12/GRIP1 lit1-tk-luc reporter; % of 3 µM dafachronic acid response | activation, % at 6.8 µM | 370,000 compounds, 1% hits;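 active = activation above the mean over all tested compounds plus 3 SD, cut at about 0.9% in these data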
DAX1 inh-1 – DAX1 (NR0B1) inhibitors, primary screen, cell-based, HEK293, Gal4-DAX1, luciferase luminescence | Nuclear receptor subfamily 0 group B member 1 (Homo sapiens), P51843 | HEK293 Gal4-DAX1 luciferase reporter | inhibition, % at 6.75 µM | 340,000 compounds, 0.99% hits;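 active = inhibition above the mean over all tested compounds plus 3 SD, cut at about 4.2% in these data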;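 also: inhibition shows as a rise in luminescence from relieved DAX1 repression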
Target sequence (P51843 207-470 limits assumed): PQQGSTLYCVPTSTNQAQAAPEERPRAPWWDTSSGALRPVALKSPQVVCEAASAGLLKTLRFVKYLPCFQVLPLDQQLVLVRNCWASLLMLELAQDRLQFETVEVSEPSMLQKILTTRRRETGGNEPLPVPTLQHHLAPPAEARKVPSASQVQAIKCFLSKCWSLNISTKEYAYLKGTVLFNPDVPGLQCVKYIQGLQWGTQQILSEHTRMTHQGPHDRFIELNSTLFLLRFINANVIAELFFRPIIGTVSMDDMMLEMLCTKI
DAX1 inh-2 – DAX1 (NR0B1) inhibitors on StAR promoter, primary screen, cell-based, luminescence, SF-1 (NR5A1), full-length DAX-1. HEK293T StAR-luciferase reporter, SF-1/DAX-1 repression relief. AID 652010, 2013. 370,000 compounds, 1.1% hits. inhibition, % at 6.8 µM;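 active = inhibition above the mean over all tested compounds plus 3 SD, cut at about 3.6% in these data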;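 also: higher inhibition means more luminescence from relief of DAX-1 repression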
hgDAF-12 ag – H. glycines DAF-12 receptor agonists, primary screen, cell-based, luminescence, HEK293, GAL4 fusion, UAS-luciferase; HEK293 GAL4-hgDAF12 UAS-luciferase reporter, agonist luminescence; normalized to butyrate control; activation, % at 6.8 µM; 370,000 compounds, 1.8% hits;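 active = activation above a cutoff set at the mean of all screened compounds plus 3 SD, cut at about 10% in these data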
DAX1 inh confirm – DAX1 (NR0B1) inhibitors relieving SF-1 repression, confirmation, cell-based, luminescence, HEK293T, full-length DAX-1, SF-1 activated StAR promoter. shares compounds with DAX1 inh-2. AID 652134, 2013. inhibition, % at 6.8 µM. 2,400 compounds, 87% hits. HEK293T StAR-promoter luciferase reporter, SF-1/DAX-1 repression;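 active = inhibition above the average of every tested compound plus 3 SD, cut at about 3.8% in these data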
SF1 mutant ctr – StAR reporter signal changes without DAX1, counter-screen for DAX1 inhibitor project, cell-based, luminescence, AF-2 mutant SF-1, transactivation. inhibition, % at 6.8 µM. HEK293 StAR-luciferase, SF-1 AF2 mutant. 2,400 compounds, 78% hits. shares compounds with DAX1 inh-2;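 active = inhibition above the mean of all tested compounds plus 3 SD, cut at about 3% in these data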
LXRb hcDAF ctr – LXR agonists, Gal4 luciferase reporter, confirmation, counter-screen for hcDAF-12 agonist project, cell-based, luminescence, HEK293, H. contortus campaign; shares compounds with hcDAF-12 act; HEK293 Gal4-LXR tk-luc reporter, 24 h; normalized: DMSO 0%, positive control 100%; 3,400 tested, under 10 active; AID 743027, 2013; activation, % at 6.8 µM;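 active = mean percent activation of the reporter above a cutoff set as the average over tested compounds plus their standard deviation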
Target sequence (P55055 whole entry, looked up, the tested form may be a part): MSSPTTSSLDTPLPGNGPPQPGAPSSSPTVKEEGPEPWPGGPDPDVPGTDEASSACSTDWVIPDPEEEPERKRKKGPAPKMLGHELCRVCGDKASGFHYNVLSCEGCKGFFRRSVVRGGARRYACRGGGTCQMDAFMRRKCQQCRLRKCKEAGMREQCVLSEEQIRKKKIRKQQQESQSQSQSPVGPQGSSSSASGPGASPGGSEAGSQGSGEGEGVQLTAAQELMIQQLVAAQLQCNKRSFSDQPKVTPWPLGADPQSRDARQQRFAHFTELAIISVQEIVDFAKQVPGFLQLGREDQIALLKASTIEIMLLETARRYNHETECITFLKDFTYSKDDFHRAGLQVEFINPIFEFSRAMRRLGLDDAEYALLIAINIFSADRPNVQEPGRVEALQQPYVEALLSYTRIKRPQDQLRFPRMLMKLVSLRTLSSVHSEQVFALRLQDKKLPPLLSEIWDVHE
hcDAF12 ag – H. contortus DAF-12 receptor agonists, confirmation, cell-based, luminescence, HEK293, lit1-tk-luc, triplicate | shares compounds with hcDAF-12 act | HEK293 hcDAF-12 lit1-tk-luc reporter; % of Δ7-dafachronic acid response | activation, % at 6.8 µM | 3,400 compounds, 61% hits | AID 743032, 2013;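 active = mean activation across triplicate tests above the threshold derived from the earlier primary screen, cut at about 5.5% in these data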
hgDAF12 ag – H. glycines DAF-12 receptor agonists, confirmation, cell-based, luminescence, HEK293, GAL4-LBD fusion | shares compounds with hgDAF-12 ag | HEK293 GAL4-hgDAF12 luciferase reporter, agonist mode; percent of butyrate response | activation, % at 6.8 µM | 3,300 compounds, 80% hits;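 active = mean activation over triplicate wells above the hit cutoff derived from the earlier primary screen, cut at about 11% in these data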
LXRb DAF12 ctr – LXR agonists, Gal4 luciferase reporter, confirmation, counter-screen for hgDAF-12 agonist project, cell-based, luminescence, HEK293, H. glycines campaign | shares compounds with hgDAF-12 ag | 24 h | activation, % at 6.8 µM | 3,300 tested, under 10 active | AID 743051, 2013;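 active = mean activation of the triplicate above a set limit carried over from the primary screen, none filed active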
Each line names hits and unclear results; the compound was inactive in the other large screens (follow-up assays come after a bar, where shown). Compounds with a hit are over-represented: about 4.1% of the library has one in this group of screens.

C/C(=N/NC(=O)c1cccs1)c1ccc(N2CCOCC2)cc1	hcDAF-12 act 6.0, DAX1 inh-2 4.7, hgDAF-12 ag 20 | DAX1 inh confirm inactive | SF1 mutant ctr inactive | hgDAF12 ag inactive | LXRb DAF12 ctr inactive
COc1cc(CNc2ccc3c(c2)CCC3)cc(OC)c1O	none
Cc1occc1-c1nnc(SC(C)C(=O)Nc2ccccc2F)o1 (stereo unspecified)	DAX1 inh-2 10.4, hgDAF-12 ag 14.6 | DAX1 inh confirm 9.5 | SF1 mutant ctr 7.1 | hgDAF12 ag 13.7 | LXRb DAF12 ctr inactive
Cc1nn(-c2nnc(NC3CCCCC3)nn2)c(C)c1Br	hcDAF-12 act 6.1, ssDAF-12 act 1.8, DAX1 inh-2 5.2, hgDAF-12 ag 18 | DAX1 inh confirm 13 | SF1 mutant ctr 8.3 | hgDAF12 ag 16 | LXRb DAF12 ctr inactive
Cc1ccsc1C(=O)NN=C1CCCCCC1	hcDAF-12 act 9.2, ssDAF-12 act 1.8, DAX1 inh-2 15.1, hgDAF-12 ag 14.6 | DAX1 inh confirm 4.7 | SF1 mutant ctr 3.4 | LXRb hcDAF ctr inactive | hcDAF12 ag inactive | hgDAF12 ag 12.8 | LXRb DAF12 ctr inactive
Cc1ccccc1C(=O)N=c1sccn1C	none
COC(=O)[C@H]1C[C@@]2(C)c3ccccc3N(S(=O)(=O)c3ccccc3)[C@H]2N1C(=O)CNC1CCCCC1	none (no result: DAX1 inh-1)
O=C(Nc1ccc2c(c1)CCC2)Nc1ccccc1Cl	DAX1 inh-2 8.8, hgDAF-12 ag 14 | DAX1 inh confirm 9.8 | SF1 mutant ctr 7.8 | hgDAF12 ag 22 | LXRb DAF12 ctr inactive
Oc1ccccc1/C=C/c1noc(-c2ccccc2O)n1	hcDAF-12 act 15, ssDAF-12 act 3.9, DAX1 inh-1 7.5, DAX1 inh-2 6.1, hgDAF-12 ag 18 | DAX1 inh confirm 13 | SF1 mutant ctr 9.3 | LXRb hcDAF ctr inactive | hcDAF12 ag 12
CCOC(=O)c1ccc2nc(NC(=O)c3ccco3)sc2c1	none
Cc1ccnc(N2C(=O)c3ccccc3C2O)c1 (stereo unspecified)	hcDAF-12 act 6.7, DAX1 inh-2 7.1, hgDAF-12 ag 16.2 | DAX1 inh confirm 11.0 | SF1 mutant ctr 7.4 | LXRb hcDAF ctr inactive | hcDAF12 ag inactive | hgDAF12 ag 16.5 | LXRb DAF12 ctr inactive
C[C@H](CO)N1C[C@H](C)[C@@H](CN(C)C(=O)Nc2ccc3c(c2)OCO3)Oc2ccc(NC(=O)Cc3ccccc3)cc2C1=O	none
CC(=O)N/N=C\c1cccc(OC/C=C/c2ccccc2)c1	DAX1 inh-2 10, hgDAF-12 ag 14 | DAX1 inh confirm 8.9 | SF1 mutant ctr 5.2 | hgDAF12 ag 16 | LXRb DAF12 ctr inactive
Cc1ccc(-c2cn3cccc(C)c3n2)cc1	hcDAF-12 act 16, ssDAF-12 act 3.8, DAX1 inh-2 9.2, hgDAF-12 ag 15 | DAX1 inh confirm 17 | SF1 mutant ctr 7.9 | LXRb hcDAF ctr inactive | hcDAF12 ag 17 | hgDAF12 ag 21 | LXRb DAF12 ctr inactive
O=C(CSc1ccccc1)Nc1ccc2c(c1)OCCO2	ssDAF-12 act 1.0, DAX1 inh-2 11, hgDAF-12 ag 15 | DAX1 inh confirm 14 | SF1 mutant ctr 7.5 | hgDAF12 ag 15 | LXRb DAF12 ctr inactive
N=c1n(CC(=O)c2ccc(Br)s2)c2ccccc2n1Cc1ccccc1	none
COc1ccc(-c2nc(S(=O)(=O)c3ccccc3)c(NCCCN3CCOCC3)o2)cc1	none
Cc1cc(C)cc(N(CC(=O)NC2CCC(C)CC2)S(=O)(=O)c2ccccc2)c1 (stereo unspecified)	none (no result: DAX1 inh-1)
COc1ccc(C)cc1NC(=O)ON=C1CCCCC1	none (no result: DAX1 inh-1)
CC(=O)c1cc(-c2cc(C(F)(F)F)cc(C(F)(F)F)c2)c(=O)n2c1CCC2	none (no result: DAX1 inh-1)
O=C(CSc1nnc(-c2ccc(Cl)cc2)n1C1CCCCC1)NN=Cc1c(O)ccc2ccccc12	none (no result: DAX1 inh-1)
OC(c1ccc(F)cc1)c1nc(-c2cnc3ccccc3c2)cs1 (stereo unspecified)	hcDAF-12 act 6.6, DAX1 inh-2 5.1, hgDAF-12 ag 16 (no result: DAX1 inh-1) | DAX1 inh confirm 11 | SF1 mutant ctr 8.1 | LXRb hcDAF ctr inactive | hcDAF12 ag 7.9 | hgDAF12 ag 19 | LXRb DAF12 ctr inactive
COc1cccc(NC(=O)c2ccc3c(c2)N(C)CCS3)c1	hcDAF-12 act 6.2, DAX1 inh-2 8.7, hgDAF-12 ag 16 | DAX1 inh confirm 10 | SF1 mutant ctr 9.3 | hgDAF12 ag 18 | LXRb DAF12 ctr inactive
CC(C)[C@H]1/C(=C/C2CC2)N2C(=O)C[C@H](c3ccccc3)N=C2N1C	none (no result: DAX1 inh-1, DAX1 inh-2)
O=C(Nc1nnc(Cc2ccc(Cl)cc2)s1)C1CCCO1 (stereo unspecified)	none
O=C(O)c1cc(N/N=C/C(Cl)=C/c2ccccc2)ccc1Cl	hcDAF-12 act 11, ssDAF-12 act 2.2, DAX1 inh-2 13, hgDAF-12 ag 28 | DAX1 inh confirm 22 | SF1 mutant ctr 12 | LXRb hcDAF ctr inactive | hcDAF12 ag 13

Source: PubChem BioAssay
